High-throughput results deposited in PubChem by National Center for Advancing Translational Sciences (NCATS).
Rows were chosen to be rich in hits. Some 6.6% of all compounds tested hit in one or more screens of this group.
KB-3-1 cytotox = kills parental KB-3-1 adenocarcinoma cells; Potency, µM (doses to about 46.1 µM), usual class: cytotoxic; 1.4% of 400,000 active; KB-3-1 viability, CellTiter-Glo ATP luminescence, 72 h; AID 1347075; further: on the % scale 0 is the no-effect control and ±100 the full control effect; nearly all actives have a fitted effect of over 60% in size
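Multi-concentration cytotoxicity screen in KB-3-1 cells grown in DMEM lacking phenol red with 10% FBS. After 72 h at 37 °C with compound, ATP-dependent luminescence was recorded.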
KB-V1 MDR tox = kills drug-selected multidrug resistant KB-V1 cells. KB-V1 MDR cells viability, CellTiter-Glo, 72 h. Potency, µM (doses to about 46.1 µM), hits mostly cytotoxic. 3.4% of 400,000 active; further: on the % scale 0 is the no-effect control and ±100 the full control effect; nearly all actives have a fitted effect of over 60% in size
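KB-V1, DMEM (no phenol red) + 10% FBS; cpd pin-transferred, titration series; 72 h, 37 degrees C; CellTiter-Glo, luminescence. Data normalized, curve-fit.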
TGFb inhibitor = inhibitors of TGF-b signaling | 1.2% of 410,000 active | HepG2 CAGA-GFP TGF-b/SMAD3 reporter, GFP fluorescence, 18 h; TGF-beta stimulated, 500 pg/mL final | AID 588855 | Potency, µM (titrated, usually from 46.1 µM), without a hit: at the top dose activity, negative = inhibition, hits mostly inhibitors; further: on the % scale 0 is the no-effect control and ±100 the full control effect; nearly all actives have a fitted effect of over 65% in size
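Per well, imaged GFP fluorescence of HEPG2 CAGA-GFP cells gives the signal; cells get compound, then TGF-beta (500 pg/mL final), 18 h at 37 degrees C; %Activity versus -TGF-beta and +DMSO controls.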
HT1080 IDH1KD tx = kills HT-1080 cells with IDH1 knockdown. Potency, µM (doses to about 46.1 µM), inactives show at the top dose activity, negative = toxicity, actives largely listed as cytotoxic. 2% of 360,000 active. HT-1080 IDH1 knockdown viability, ATP luminescence, 48 h. AID 686971;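 further: 0% = DMSO wells and -100% = cell-free medium wells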
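Luminescent ATP read-out (CellTiter-Glo, 10 min at room temperature) after 48 h compound exposure at 37 °C gave viability of IDH1-knockdown HT-1080 cells. Activity was normalised to DMSO and cell-free wells, then fitted as concentration-response curves.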
HepG2 tox-1 = kills HepG2 cells in TGF-b inhibitor counter-screen. HepG2 CAGA-GFP viability, ATP luminescence, 18 h. 0.76% of 410,000 active. Potency, µM (titrated, usually from 46.1 µM), inactives show at the top dose activity change, negative = cytotoxicity, usual class: cytotoxic
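CellTiter-Glo luminescence gave cytotoxicity after 18 hours at 37 degrees C. The cells were HepG2 CAGA-GFP in 1% FBS DMEM, stimulated with 500 pg/mL TGF-beta after compound addition. %Activity was normalised to no-cell wells (complete cell-killing) and DMSO (no toxicity), and curves were fitted and classified.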
HT1080-NT tox = kills 2HG-producing HT-1080-NT fibrosarcoma cells; HT-1080-NT fibrosarcoma viability, CellTiter-Glo ATP luminescence, 48 h; Potency, µM (top dose mostly 46.1 µM), without a hit: top-dose activity, negative = less viability, most hits filed as cytotoxic; 1.6% of 360,000 active; AID 686970;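 further: NT is the 2HG producing partner of a matched IDH1 knockdown line; 0% = DMSO-treated cells and -100% = media-only wells without cells; nearly all actives have a fitted effect of over 55% in size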
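Fibrosarcoma NT cells, 750 per well in 5% FBS RPMI, were exposed to compound for 48 hours. Viability: CellTiter-Glo luminescence.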
TGFb CAGA inh = TGF-b pathway inhibition, cherry-pick retest; 63% of 1,600 active; shares compounds with TGFb inhibitor; HepG2 CAGA-GFP TGF-b reporter, GFP fluorescence, 18 h; cells stimulated with TGF-beta, 500 pg/mL; Potency, µM (series often up to 46.1 µM), for inactives: at the top dose activity, negative = inhibition, usual class: inhibitors; further: on the % scale 0 is the no-effect control and ±100 the full control effect; nearly all actives have a fitted effect of over 65% in size
HepG2 tox-2 = counter-screen for TGF-b inhibitors: cytotoxicity in HepG2 cells; AID 720535; shares compounds with TGFb inhibitor; HepG2 CAGA-GFP viability, ATP luminescence, 18 h; cells stimulated with TGF-beta, 500 pg/mL; 27% of 1,600 active; Potency, µM (highest dose often 46.1 µM), without a hit: at the top dose activity, negative = cytotoxicity, most hits filed as inhibitors; further: on the % scale 0 is the no-effect control and ±100 the full control effect; nearly all actives have a fitted effect of over 70% in size
TGFb CCL64 inh = blocks TGF-b signaling in CCL64 reporter cells | shares compounds with TGFb inhibitor | CCL64 CAGA-GFP reporter, TGF-b stimulated, GFP fluorescence, 18 h | 41% of 1,600 active | Potency, µM (doses to about 46.1 µM), inactives show at the top dose activity, negative = inhibition, usual class: inhibitors | AID 720536; further: nearly all actives have a fitted effect of over 65% in size
COP TGFb inh = TGF-b inhibition validated with COP promoter. HepG2 COP-GFP TGF-b reporter, GFP fluorescence, 18 h; cells stimulated by added recombinant TGF-beta. AID 720537. shares compounds with TGFb inhibitor. Potency, µM (top dose mostly 46.1 µM), without a hit: top-dose activity, negative = inhibition, usual class: inhibitors. 3% of 1,600 active; further: nearly all actives have a fitted effect of over 70% in size
An asterisk follows results filed as active. The call rests on the fitted dose curve; in most records, active means well fitted curve in the direction sought with a large enough effect; inconclusive means small, poorly fitted or top-dose-only effect, or another doubt; inactive means no such curve, though single readings can be large; an effect the other way counts as inactive or inconclusive. Potency means the concentration at half of the fitted maximal effect.

`COc1ccc(C(CNC(=O)c2oc3ccc(OC)cc3c2C)N2CCCC2)cc1` (stereo not drawn) gave KB-3-1 cytotox inactive, KB-V1 MDR tox inactive, TGFb inhibitor inconclusive, HT1080 IDH1KD tx -17%, HepG2 tox-1 -29%, HT1080-NT tox inconclusive, TGFb CAGA inh inconclusive, HepG2 tox-2 inconclusive, TGFb CCL64 inh -8% and COP TGFb inh 45%.
For Clc1nc(NCc2ccco2)c2ccccc2n1 the results were KB-3-1 cytotox inactive, KB-V1 MDR tox inactive, TGFb inhibitor 1% and HepG2 tox-1 -14%.
For COc1ccc(-c2ccc(C(=O)Nc3cccc(NS(C)(=O)=O)c3)c3occc23)c(C)c1 the results were KB-3-1 cytotox inconclusive, KB-V1 MDR tox inconclusive, TGFb inhibitor 16µM*, HT1080 IDH1KD tx inconclusive, HepG2 tox-1 -21%, HT1080-NT tox inconclusive, TGFb CAGA inh 10µM*, HepG2 tox-2 inconclusive, TGFb CCL64 inh 23µM* and COP TGFb inh 35%.
Screening O=C(NC(Nc1nc2ccc([N+](=O)[O-])cc2s1)(C(F)(F)F)C(F)(F)F)c1ccccc1Cl returned KB-3-1 cytotox inconclusive, KB-V1 MDR tox inactive, TGFb inhibitor 0.45µM*, HT1080 IDH1KD tx 2.9µM*, HepG2 tox-1 -55%, HT1080-NT tox 3.3µM*, TGFb CAGA inh 0.92µM*, HepG2 tox-2 1µM*, TGFb CCL64 inh 1.5µM* and COP TGFb inh 82%.
Screening S=C(Nc1ccccn1)c1ccccn1 returned KB-3-1 cytotox inconclusive, KB-V1 MDR tox inconclusive, TGFb inhibitor 7.1µM*, HT1080 IDH1KD tx inconclusive, HepG2 tox-1 -62%, HT1080-NT tox inconclusive, TGFb CAGA inh -22%, HepG2 tox-2 inconclusive, TGFb CCL64 inh inconclusive and COP TGFb inh 6%.
CCN1CCN(S(=O)(=O)c2ccc(Cl)c(C(=O)N(C)CCOc3ccc(Cl)cc3)c2)CC1 was read as KB-3-1 cytotox inactive, KB-V1 MDR tox inconclusive, TGFb inhibitor 14µM*, HT1080 IDH1KD tx inconclusive, HepG2 tox-1 -9%, HT1080-NT tox inconclusive, TGFb CAGA inh 13µM*, HepG2 tox-2 inconclusive, TGFb CCL64 inh inconclusive and COP TGFb inh 12%.
O=C(NCCc1cccnc1)c1cc(COc2ccc(F)cc2Cl)on1 was read as KB-3-1 cytotox inactive, KB-V1 MDR tox inconclusive, TGFb inhibitor 13µM*, HT1080 IDH1KD tx 15µM*, HepG2 tox-1 -19%, HT1080-NT tox inconclusive, TGFb CAGA inh inconclusive, HepG2 tox-2 -23%, TGFb CCL64 inh inconclusive and COP TGFb inh 3%.
`O=C(Cn1cc(CNC(=O)C2CCCCC2)nn1)Nc1cc(C(F)(F)F)ccc1Cl` gave KB-3-1 cytotox inactive, KB-V1 MDR tox inactive, TGFb inhibitor 9% and HepG2 tox-1 -1%.
Screening O=C(N/N=C/c1ccc2c(c1)OCO2)c1cc(-c2ccccc2Cl)nc2ccccc12 returned KB-3-1 cytotox inactive, KB-V1 MDR tox inactive, TGFb inhibitor inconclusive, HT1080 IDH1KD tx 10%, HepG2 tox-1 -5%, HT1080-NT tox -1%, TGFb CAGA inh -10%, HepG2 tox-2 -9%, TGFb CCL64 inh -1% and COP TGFb inh -18%.
Screening CNc1nc(NCc2cccc(OC)c2)c2sccc2n1 returned KB-3-1 cytotox inactive, KB-V1 MDR tox inactive, TGFb inhibitor -13%, HT1080 IDH1KD tx inconclusive, HepG2 tox-1 -24% and HT1080-NT tox -20%.
Screening O=C(NC(Nc1nc2ccc([N+](=O)[O-])cc2s1)(C(F)(F)F)C(F)(F)F)c1cccnc1 returned KB-3-1 cytotox 12µM*, KB-V1 MDR tox inconclusive, TGFb inhibitor 3.2µM*, HT1080 IDH1KD tx 13µM*, HepG2 tox-1 -31%, HT1080-NT tox 9.2µM*, TGFb CAGA inh 4.1µM*, HepG2 tox-2 1.6µM*, TGFb CCL64 inh 5.8µM* and COP TGFb inh 87%.
Screening CCOC(=O)c1[nH]c(C)c(CCC(=O)Nc2ccc(Br)c(C)c2)c1C returned KB-3-1 cytotox inactive, KB-V1 MDR tox inactive, TGFb inhibitor -6% and HepG2 tox-1 -3%.
For O=Cc1cn(CCOc2ccccc2)c2ccccc12 the results were KB-3-1 cytotox inactive, KB-V1 MDR tox inactive, TGFb inhibitor inconclusive, HT1080 IDH1KD tx -5%, HepG2 tox-1 -62% and HT1080-NT tox -2%.
`COc1cc(OC)cc(C(=O)N[C@H](C(=O)Nc2nc(-c3ccc(OC)c(OC)c3)cs2)C(C)C)c1` gave KB-3-1 cytotox inconclusive, KB-V1 MDR tox inconclusive, TGFb inhibitor 13µM*, HT1080 IDH1KD tx -1%, HepG2 tox-1 -16%, HT1080-NT tox inconclusive, TGFb CAGA inh 15µM*, HepG2 tox-2 -7%, TGFb CCL64 inh -18% and COP TGFb inh 23%.
Screening COc1ccc2[nH]c(=O)c(CN(CCN3CCCC3)C(=O)Nc3ccccc3Cl)cc2c1 returned KB-3-1 cytotox inactive, KB-V1 MDR tox inactive, TGFb inhibitor 3%, HT1080 IDH1KD tx -1%, HepG2 tox-1 -34% and HT1080-NT tox -17%.
Cc1ccc(COC(=O)c2nn(C)c(=O)c3ccccc23)cc1 was read as KB-3-1 cytotox inconclusive, KB-V1 MDR tox inconclusive, TGFb inhibitor inconclusive, HT1080 IDH1KD tx inconclusive, HepG2 tox-1 -9%, HT1080-NT tox -16%, TGFb CAGA inh inconclusive, HepG2 tox-2 3%, TGFb CCL64 inh 6% and COP TGFb inh -8%.
For CSc1ccc(CCNC(=O)Cn2nc(C)n3c(cc4sccc43)c2=O)cc1 the results were KB-3-1 cytotox inactive, KB-V1 MDR tox inactive, TGFb inhibitor inconclusive and HepG2 tox-1 -10%.
